MIN6 prolif: induces beta-cell replication in MIN6 cells. hit rate 0.29% among 330,000. proliferation, % at 10 µM. MIN6 cells proliferation, ATPlite luminescence, 48 h; cells starved in 0.2% serum; 100% = growth in 10% serum;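 active = compounds whose signal lies at least 3.5 SD above the mean of all wells on their plate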;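 also: 0% = DMSO-treated cells in low-serum medium and 100% = 10% serum control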
aDG glyco up: alpha-DG glycosylation activation; Pro5-aDG cells, alpha-DG glycosylation AlphaScreen (IIH6); 0% Pro5, 100% B10-LARGE cell signal; activation, % at 10 µM; hit rate 0.22% among 360,000; AID 624168;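 active = activation of at least 8% versus controls, or a plate z-score of at least 8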;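 also: Pro5 are CHO cells carrying HIG-tagged alpha-DG that lacks glycosylation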
H9c2 protect: myocardial damage modulation in H9c2 cells | H9c2 cardiomyocytes, H2O2 injury protection, ATPLite, 2 h | protection from H2O2 cell death, % at 20 µM | hit rate 0.63% among 360,000;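 active = compounds giving at least 50% protection of heart cells from peroxide-induced death in the single-dose screen, raw or plate-pattern-corrected value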;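 also: 0% = DMSO wells with peroxide and 100% = DMSO wells without peroxide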
Calpain2 inh: calpain II (pig) inhibition | hit rate 0.37% among 220,000 | inhibition, % at 16 µM | AID 1236 | purified calpain II, fluorogenic peptide substrate, 30 min;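 active = inhibition above about 50%, limit read from the data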
FAS TE block: FAS thioesterase (human) inhibition. recombinant FAS-TE, OMFH fluorogenic substrate, fluorescence endpoint. inhibition, % at 15 µM. hit rate 0.67% among 360,000;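 active = compounds whose normalised, plate-corrected inhibition of enzyme fluorescence in the single-dose primary screen is 50% or more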;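 also: 0% = DMSO with enzyme and 100% = substrate without enzyme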
H9c2 TAG inh: triacylglycerol accumulation inhibition. inhibition, % at 12.5 µM. hit rate 0.66% among 230,000. AID 651582. H9c2 cells, Nile Red lipid (TAG) fluorescence; cells loaded with 200 µM oleic acid;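 active = pattern-corrected inhibition of lipid staining of at least 50% with the nuclear-stain viability signal not falling by more than 50%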;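 also: 0% = DMSO wells and 100% = triacsin C control wells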
FAS-TE conf: FAS thioesterase (human) inhibition, confirmation | recombinant FAS-TE, OMFH fluorogenic substrate, fluorescence | hit rate 45% among 2,300 | shares compounds with FAS TE block | inhibition, % at 15 µM;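 active = compounds inhibiting the enzyme by at least 50% at 15 µM in any one of the replicates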;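 also: 0% = enzyme with DMSO only and 100% = wells lacking enzyme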
* = called active by the depositor; x = no result given. Sampled rows, rich in hits. Any-hit rate of the full collection: about 2.3%.

SMILES	MIN6 prolif	aDG glyco up	H9c2 protect	Calpain2 inh	FAS TE block	H9c2 TAG inh	FAS-TE conf
CSc1ccc(C(O)c2ncc(-c3cccc(F)c3)[nH]2)cc1 (centres undefined)	x	0	-8	x	2	-10	x
O=c1[nH]c(CN2CCc3ccccc3C2)nc2ccccc12	-3	0	33	-66	-9	x	x
COc1ccc(-c2ccc3c(c2)S(=O)(=O)c2cccc(C(=O)NC4CC4)c2C3=O)cc1OC	-1	0	-3	x	-13	-20	x
C[C@H]1CN([C@@H](C)CO)C(=O)CCCn2nncc2CO[C@H]1CN(C)S(=O)(=O)c1ccccc1F	x	0	2	x	-5	-8	x
O=C(Nc1nc(-c2ccccn2)cs1)c1ccco1	-3	1	44	2	1	30	x
O=C1CCCN1CCCNc1nc2c(S(=O)(=O)c3ccc(Br)cc3)nnn2c2ccccc12	0	0	8	x	57*	x	29
CC(C)(C)c1nc2scc(-c3cccs3)c2c(=O)o1	1	0	-11	-32	58*	-1	56*
CCc1nc2ccc(C(=O)NCCCn3ccnc3)cn2c1N(C)Cc1ccc(Cl)cc1	x	0	0	x	-8	9	x
Cc1nc2ccc(C(=O)N/N=C/c3cc([N+](=O)[O-])ccc3O)cc2[nH]1	0	0	10	16	6	-4	x
CN1C(=O)C2(NCCc3c2[nH]c2ccccc32)c2ccccc21 (centres undefined)	-3	0	-8	-20	-4	x	x
O=C(COC(=O)/C=C/c1ccc(OC(F)F)cc1)Nc1ccc2[nH]c(=O)[nH]c2c1	-1	0	-4	x	-1	15	x
O=S(=O)(Nc1ccc2c(c1)OCCO2)c1ccc2oc3ccccc3c2c1	-4	0	-22	-16	62*	x	47*
Cc1cc(C)c2nc(NC(=O)c3cccc(S(=O)(=O)N4CCc5ccccc54)c3)sc2c1	0	0	-2	-69	70*	x	8
CCOC(=O)C1=C(C)Nc2sc(C(=O)c3ccc(C)cc3)c(N)c2C1c1ccc(C(=O)OC)cc1 (centres undefined)	0	0	12	-91	67*	x	15
C/C(=N/Nc1ccc(C(=O)O)cc1)c1ccc2c(c1)Nc1ccccc1S2	x	0	-5	x	52*	9	62*
CC(C)(C)OC(=O)NCCc1onc(-c2cccc([N+](=O)[O-])c2)c1C(=O)O	x	0	-2	x	81*	12	87*
COc1ccccc1NS(=O)(=O)c1ccc(N/N=C/C=C/c2ccccc2[N+](=O)[O-])c([N+](=O)[O-])c1	-3	-1	3	-62	61*	x	0
O=C(c1ccc(Cl)cc1)[C@@H]1[C@@H]2C(=O)N(c3ccc(Cl)cc3)C(=O)[C@@H]2C2c3ccccc3C=NN21 (some centres undefined)	-4	0	-4	-19	69*	x	10
Cc1ccc([N+](=O)[O-])cc1NC(=O)CCSc1ccc(Cl)cc1	-5	0	-14	14	66*	2	62*
O=C(COC(=O)CCc1c[nH]c2ccccc12)Nc1cc([N+](=O)[O-])ccc1Cl	-1	0	-7	3	56*	x	55*
Cn1c(=O)c2c3c(sc2n2c(SCC(N)=O)nnc12)CC(C(C)(C)C)CC3 (centres undefined)	0	-1	-6	66*	56*	x	41
O=C(NCCCCc1ccccc1)c1cc([N+](=O)[O-])cc([N+](=O)[O-])c1	-3	0	-6	x	52*	-6	53*
CCc1ccccc1NC(=O)NC1CC2CCC(C1)N2Cc1cccs1 (centres undefined)	0	0	2	10	-3	x	x
CNC(=O)c1ccc(NC(=O)C2CCN(S(=O)(=O)c3cccc(C(F)(F)F)c3)CC2)cc1	-2	0	1	x	-10	-1	x
COc1ccc([N+](=O)[O-])cc1NC(=O)c1cn(-c2ccc(Cl)cc2)c(=O)c2ccccc12	1	0	1	-55	91*	x	2
SMILES	MIN6 prolif	aDG glyco up	H9c2 protect	Calpain2 inh	FAS TE block	H9c2 TAG inh	FAS-TE conf
COc1ccc(C(=O)N/C(=C\c2cn(C)c3ccccc23)C(=O)N2CCOCC2)cc1	-1	0	1	x	-1	x	x
CC(C)(C)NC(=O)/C(=C\C=C\c1ccccc1)NC(=O)c1ccc([N+](=O)[O-])cc1	-5	0	-2	-25	78*	10	89*
Cc1ccc(Cl)cc1N1CCN(S(=O)(=O)c2ccc3c(c2)oc(=O)n3C)CC1	-2	0	1	10	52*	11	7
CCN(CC)c1ccc(NC(=O)CSc2n[nH]c(-c3ccco3)n2)cc1	-4	0	1	x	-9	11	x
O=C(Nc1cccs1)Nc1nnc([C@@H]2C[C@H](O)[C@@H](CO)O2)s1	x	0	-5	x	-7	15	x
O=C(CCCN1C(=O)C(c2ccccc2)Oc2cccnc21)NCCc1ccc(Cl)cc1 (centres undefined)	-2	0	5	x	13	x	x
Cc1ccc(Sc2ccc(/C=C3/C(=O)NN(c4ccccc4)C3=O)o2)cc1	-6	0	1	-33	-5	4	x
CC1(C(=O)NS(=O)(=O)c2ccc(C#N)cc2)CCN1C(=O)Cc1ccc(Cl)cc1Cl (centres undefined)	x	0	2	x	55*	8	70*
COc1ccc(-c2cnnn2-c2ccc(NC(=O)c3ccc(S(=O)(=O)N4CCCCC4)cc3)cc2)cc1	-3	1	-2	-56	58*	x	-1
C[C@@]12C(=O)Nc3ccc(F)cc3C(=O)N1[C@H]1c3ccccc3OC[C@@H]1[C@@H]2c1ccccc1	-6	0	1	x	9	15	x
N#Cc1c(-c2cccs2)nc(SCc2ccc(Cl)cc2)[nH]c1=O	-5	0	-16	11	66*	x	79*
O=c1oc(-c2ccccc2F)nc2scc(-c3ccccc3)c12	-1	0	-11	13	86*	-12	37*
CN(C(=O)COC(=O)c1cc([N+](=O)[O-])ccc1Cl)c1ccccc1	-3	0	-4	x	52*	x	62*
